# Source: PubChem BioAssay
# Platelet DG rel: modulates dense granule release in human platelets | 300,000 tested, 0.22% active | AID 1663 | inhibition, %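 (compounds screened at 7.5 µM in platelet-rich plasma)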 | human platelet-rich plasma, SFLLRN dense granule ATP release, luminescence;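 active = mean replicate score, as percent of positive control, at or above 50; inconclusive = mean below 50 but at least one replicate at or above 50; inactive = mean and every replicate below 50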
# HSF1 inhib: HSF1 inhibition. NIH3T3-HGL HSE-luciferase, MG132-induced, luminescence 8 h; hits give low values. activity change, negative = inhibition, % at 7.5 µM (by protocol). 300,000 tested, 0.77% active. AID 2098;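 active = more than half of replicate wells show activity change below -50%, luminescence cut by over half; inconclusive = some wells, but at most half, below -50%; inactive = no replicate well below -50%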;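 also: luciferase reports HSF-1 transcriptional activity via heat shock element; 0% = median of DMSO wells and -100% = zero luminescence signal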
# MPTP inh: inhibitors of mitochondrial permeability transition pore; isolated mouse mitochondria, Ca2+ swelling absorbance, 30 min; inhibition, % at 10 µM; 360,000 tested, 1.4% active; AID 602449;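 active = inhibition of 50% or more, scaled per plate between neutral and stimulator controls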;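 also: 0% = DMSO wells given calcium and 100% = 1 mM EGTA wells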
# HSF1 activator: increases HSF-1 driven luciferase reporter signal | NIH3T3-HGL HSF-1 luciferase reporter, MG132, 8 h; 100% = twice DMSO control signal | activation, % at 9 µM | 300,000 tested, 1.7% active | AID 504408;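 active = mean replicate activation of at least 50% with a set share of replicates each reaching 50%; inconclusive = only one of those two conditions met; inactive = mean below 50% and too few replicates reaching it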;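 also: 0% = median of the neutral control wells and 100% = twice that signal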
# HSP90 inh: inhibitors of HSP90 luciferase refolding in rabbit reticulocyte lysate; luciferase refolding luminescence, 3 h; inhibition, % at 5.6 µM; 290,000 tested, 0.91% active;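 active = inhibition above the screen-wide mean plus 3 SD, computed separately per campaign, cut at about 16% in these data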;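 also: 0% = DMSO wells and 100% = 60 µM geldanamycin wells; inhibitors lower the luminescence because luciferase stays unfolded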
# dFosB activator: mouse delta FosB homodimer activation | 340,000 tested, 0.99% active | purified delta FosB, TAMRA-CDK5 oligo fluorescence polarization; percent of positive-control signal above neutral wells | activation, % at 25 µM | P13346;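 active = mean activation above about 17%, with every replicate also reaching it, limit read from the data, passing the limit was not always enough; inconclusive = only one of the two conditions met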
# Target sequence (P13346 whole entry, looked up): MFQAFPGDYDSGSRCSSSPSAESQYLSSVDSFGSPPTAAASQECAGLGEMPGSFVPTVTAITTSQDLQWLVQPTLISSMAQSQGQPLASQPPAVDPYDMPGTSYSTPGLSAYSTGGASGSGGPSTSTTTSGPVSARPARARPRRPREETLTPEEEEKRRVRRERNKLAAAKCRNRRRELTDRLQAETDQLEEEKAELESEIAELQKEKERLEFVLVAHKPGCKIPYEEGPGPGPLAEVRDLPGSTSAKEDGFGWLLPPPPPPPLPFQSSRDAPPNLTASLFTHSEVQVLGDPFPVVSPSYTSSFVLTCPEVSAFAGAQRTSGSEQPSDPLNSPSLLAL
# * marks the source's active call; other numbers are inactive results; ? = inconclusive; nt = not tested or not shown. An excerpt weighted towards active compounds, which were near 4.9% of everything screened.
SMILES,Platelet DG rel,HSF1 inhib,MPTP inh,HSF1 activator,HSP90 inh,dFosB activator
CCN(CC(=O)NCc1ccc(F)cc1)C(=O)/C=C/c1ccc(S(=O)(=O)N(CC)CC)cc1,-4.2,-2.1,0.7,-8.0,-1.8,-9.2
Cc1ccccc1OCC(=O)N/N=C1\CC(=O)CC(C)(C)C1,8.4,0.8,-0.3,8.7,-0.1,-5.4
Cc1ccc(-n2c(-c3ccccc3)c[n+]3c2CCc2ccccc2-3)c(C)c1,nt,nt,0.8,nt,2.2,-6.9
O=C(Oc1ccccc1)c1ccc(COC(=O)c2cnccn2)cc1,41.1,5.6,-2.1,-5.7,-4.5,-1.9
Cc1cccc(C(=O)NCC(=O)OCC(=O)N2CCc3ccccc32)c1,-8.8,-2.4,-0.7,10.8,1.9,-0.5
Cc1ccc(C(C(=O)Nc2ccc3c(c2)OCO3)N(C)C(=O)/C=C\c2ccc3c(c2)OCO3)cc1 (stereo not drawn),8.3,-0.5,1.8,23.0,1.0,0.9
O=C(Nc1ccc(-c2nc3cccnc3s2)cc1)C1CCCO1 (stereo not drawn),97.5*,-59.2*,0.4,-66.4,60.4*,-33.5
Cc1ccc2nc(SCC(=O)N/N=C/c3ccco3)cc(C)c2c1,3.2,14.6,-3.8,4.8,5.3,-20.4
CCN(CC(=O)Nc1c(F)cccc1F)C(=O)CCc1nc2ccccc2c(=O)[nH]1,13.4,2.0,-3.1,23.9,nt,-10.8
O=C(C1=C[C@H](c2ccc(Br)cc2)C[C@H](OCCCCO)O1)N1CCN(Cc2ccc3c(c2)OCO3)CC1,2.3,-53.7*,-0.4,-62.2,0.5,-7.5
O=C(c1ccc(Cl)nc1)N1CCN(S(=O)(=O)c2ccc(Cl)cc2)CC1,1.7,-4.3,-1.4,5.2,-1.5,6.4
CCOc1ccc(C(=O)Nc2ccc(N3CCCC3)cc2)cc1,1.7,-4.8,-1.1,2.5,6.8,22.0*
Nc1ccc2nc(SCc3ccc([N+](=O)[O-])cc3)sc2c1,-0.6,57.1,0.2,98.4*,-2.1,-3.3
O=C(Cc1cccc2ccccc12)NN1C(=O)/C(=C\c2cccnc2)SC1=S,4.9,5.4,2.6,-5.8,-3.7,140.7*
Cc1ccn2c(Nc3ccccc3)c(-c3ccccn3)nc2c1,-5.8,8.0,2.4,10.5,3.2,33.2*
c1ccn(-c2ccc(N3CCOCC3)cc2)c1,17.7,-62.5*,-0.8,-68.5,-5.6,-0.9
Cc1cccnc1NC(=S)Nc1ccc(Br)cc1Cl,-0.9,1.1,0.9,18.8,-4.4,-18.4
COc1ccc(/C=N/Nc2ccccn2)cc1O,80.1*,5.4,1.9,6.2,-3.9,-3.3
Cc1ccc(-c2nc(Nc3ccc(O)cc3)c3ccccc3n2)cc1,-2.1,7.1,2.3,22.6,-5.1,0.1
Oc1cccc(Nc2c3ccccc3nc3ccccc23)c1,-19.6,7.6,3.2,7.4,-0.1,64.9*
CC(C)NCCCCOc1ccc(Br)cc1Cl,2.3,10.6,-1.8,21.0,2.7,3.3
COc1cccc(/C=N/NC(=O)c2cc3cc([N+](=O)[O-])ccc3s2)c1O,5.2,-34.9,7.9,-40.6,-1.6,41.0*
CCOC(=O)Cn1c(=NC(=O)CSC(C)=O)sc2cc(OC)ccc21,14.0,8.5,-0.2,24.6,0.7,-4.2
Cc1cccc(C(=O)NNC(=O)c2ccc3ccccc3c2)c1,nt,nt,-0.8,nt,nt,0.6
Cn1c(=O)oc2cc(S(=O)(=O)N3CCCCC3)ccc21,-4.7,47.0,0.0,113.2*,4.7,1.4
SMILES,Platelet DG rel,HSF1 inhib,MPTP inh,HSF1 activator,HSP90 inh,dFosB activator
CC(C)CN=c1cc(-c2ccccc2)oc2ccc(Cl)cc12,5.8,48.0,3.3,59.9*,-2.9,7.5
CC1(C)C(=O)C=C(N2CCCCC2)c2ccccc21,nt,nt,0.4,nt,nt,nt
CCN1C(=O)CSc2ccc(C(=O)NCc3ccc(OC)cc3)cc21,-1.0,19.4,0.9,52.5*,3.4,-6.2
COc1ccccc1/C=C/CN1CCSCC1,-3.2,-5.1,0.7,8.6,6.3,-4.7
CC(C)C[C@H](N)c1nnc(SCC(=O)Nc2ccc(Br)cc2)o1,1.6,0.1,-1.8,11.3,-3.7,-7.9
Cc1ccccc1OCC(=O)Nc1ccc2c(c1)C(=O)N(CCC(=O)O)C2=O,12.3,-50.7*,-0.5,-64.3,-0.5,-4.8
COc1cc(/C=N/Nc2nc(C)cc(C)n2)ccc1O,nt,nt,-1.5,nt,nt,nt
Nc1nc(CSc2nc3ccccc3s2)nc(Nc2ccccc2)n1,6.6,31.1,nt,58.1*,0.6,nt
CCOC(=O)C1CCN(C(=O)c2cc3c(ccc4ccccc43)o2)CC1,4.2,52.2,0.0,77.4*,-2.2,-19.3
CN(C(=O)CCNC(=O)Cn1cnc2ccccc2c1=O)c1ccc(F)cc1,12.2,-5.2,0.0,-1.4,-3.0,2.9
COc1cc2c(cc1OC)CN(c1ccc(C(F)(F)F)cn1)CC2,-3.7,65.8,0.8,102.1*,-0.2,-1.9
CCOC(=O)CSc1nc2ccc(C)cc2cc1C#N,11.4,31.9,-1.0,67.8*,0.9,-6.2
CCOC(=O)c1c(NC(C)=O)sc2c(O)c(Br)cc(Br)c12,-14.6,28.4,1.1,52.5*,-6.3,-12.5
CCN(CC)c1ccc(/C=C/c2nc3ccccc3s2)cc1,17.9,-82.0*,nt,-84.9,66.9*,nt
O=c1[nH]nc(Cc2ccccc2)c2ccccc12,1.3,10.5,0.4,15.8,-0.4,-9.1
CCN(C(=O)CSc1nc2cc(C(=O)OC)ccc2c(=O)n1Cc1ccco1)c1cccc(C)c1,0.0,100.7,3.3,143.1*,1.9,-2.2
O=C(Cn1ncc(Cl)c(Cl)c1=O)Nc1ccc2c(c1)OCO2,nt,nt,-0.4,nt,nt,-8.5
COc1cccc(/C=N/NC(=O)C(=O)N/N=C/c2cccc(OC)c2O)c1O,nt,nt,0.8,nt,3.4,11.0
CCCCOc1ccc(S(=O)(=O)N2CCN(C)CC2)cc1,13.4,10.0,-0.1,25.6,nt,-3.7
Cc1cc(C)c2c(ccc3ccccc32)n1,nt,nt,-0.9,nt,nt,-21.2
COc1ccc2nc(SCC(C)=O)c(C#N)cc2c1,2.0,37.2,5.5,83.6*,-6.0,-24.9
COc1cc(/C=C2\SC(=O)N(c3ccc(Cl)cc3)C2=O)cc([N+](=O)[O-])c1O,nt,nt,1.5,nt,66.4*,3.6
CCc1nc(Nc2cccc(OC)c2)c2oc3ccccc3c2n1,-1.1,4.7,-0.8,-6.0,-4.2,-11.7
O=C(COc1coc(CN2CCCc3ccccc32)cc1=O)Nc1ccccc1,-7.3,1.5,0.2,-9.7,nt,-8.7
CCc1ccccc1NC(=O)CNC(=O)CCc1nc2sc3c(c2c(=O)[nH]1)CCCC3,-15.4,4.5,-1.9,31.2,nt,-6.5
O=C(Cn1nnc2ccccc21)NNC(=S)NC1CCCCC1,0.5,-65.5*,1.0,-73.0,-2.7,-6.6
O=C(NC1CCCCC1)c1c(O)nc2sccn2c1=O,nt,-2.7,-1.2,-6.0,nt,-2.8
Cc1ccc(-c2nnn(CC(=O)N(CC3CCCO3)C(C(=O)NC3CCCCC3)c3ccc(F)cc3)n2)o1 (stereo not drawn),-2.2,1.0,-0.1,-1.5,-2.1,24.8*
